Screens from PubChem BioAssay.
697 NFkB inh = inhibitors of the PMA/ionomycin-induced NF-kB reporter in 697 B cells; 697 B-cell NF-kB luciferase reporter, 16 h; inhibition, % at 4 µM; actives 0.33% (n = 330,000); AID 435022; in the data active = inhibition above about 35%
Jurkat NFkB inh = lowers PMA/ionomycin-induced NF-kB signal in Jurkat cells. inhibition, % at 4 µM. PMA/ionomycin-induced NF-kB luciferase reporter, luminescence. actives 0.53% (n = 330,000). AID 435003; in the data active = inhibition above about 50%
Mdm2-MdmX inh = human Mdm2/MdmX binding inhibition; SaOS-2 split-luciferase Mdm2/MdmX complementation, luminescence; inhibition, % at 8 µM; actives 3% (n = 330,000); AID 485346;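 active = inhibition of at least 50% at 8 µM in the primary screen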
Target sequence (O15151 whole entry, looked up): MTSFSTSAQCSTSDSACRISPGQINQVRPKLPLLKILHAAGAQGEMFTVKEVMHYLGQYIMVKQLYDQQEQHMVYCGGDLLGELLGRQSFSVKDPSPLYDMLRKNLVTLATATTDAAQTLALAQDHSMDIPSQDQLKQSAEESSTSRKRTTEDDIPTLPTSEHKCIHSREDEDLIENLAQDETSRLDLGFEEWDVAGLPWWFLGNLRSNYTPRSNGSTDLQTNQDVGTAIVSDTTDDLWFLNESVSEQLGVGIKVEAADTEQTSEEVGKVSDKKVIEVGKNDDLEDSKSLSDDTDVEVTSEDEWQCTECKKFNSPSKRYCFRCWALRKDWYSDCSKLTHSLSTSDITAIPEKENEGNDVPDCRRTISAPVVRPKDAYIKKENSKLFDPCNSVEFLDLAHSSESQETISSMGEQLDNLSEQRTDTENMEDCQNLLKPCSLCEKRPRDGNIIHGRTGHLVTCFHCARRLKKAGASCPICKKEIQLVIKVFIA
Target sequence (Q00987 whole entry, looked up): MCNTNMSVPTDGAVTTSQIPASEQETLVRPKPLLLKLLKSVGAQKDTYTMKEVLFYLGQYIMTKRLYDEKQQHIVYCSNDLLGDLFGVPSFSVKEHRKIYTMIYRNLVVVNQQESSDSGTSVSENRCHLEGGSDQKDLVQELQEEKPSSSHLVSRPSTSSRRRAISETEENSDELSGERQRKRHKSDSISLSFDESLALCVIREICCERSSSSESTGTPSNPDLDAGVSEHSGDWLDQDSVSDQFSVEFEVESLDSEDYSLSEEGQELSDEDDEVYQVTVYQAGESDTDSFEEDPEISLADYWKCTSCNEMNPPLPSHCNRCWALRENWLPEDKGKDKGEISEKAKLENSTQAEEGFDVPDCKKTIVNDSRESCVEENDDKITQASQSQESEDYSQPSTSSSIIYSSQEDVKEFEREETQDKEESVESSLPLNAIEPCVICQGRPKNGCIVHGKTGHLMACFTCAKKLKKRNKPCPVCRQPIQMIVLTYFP
KLF5 inh = kruppel-like factor 5 inhibition | DLD-1 KLF5 promoter-luciferase reporter, luminescence | inhibition, % at 5 µM | actives 0.23% (n = 290,000) | AID 1700;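 active = inhibition above a per-plate limit of that plate's mean compound inhibition plus 3 SD, cut at about 60% in these data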;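 also: 0% = DMSO wells and 100% = LY294002 at 200 µM; higher means less KLF5 promoter-driven luciferase light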
Gli-Sufu antag = blocks Gli-Sufu signaling in a luciferase reporter. Sufu-KO-LIGHT fibroblasts, Gli luciferase reporter luminescence. inhibition, % at 5 µM. actives 0.74% (n = 340,000). AID 588413;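 active = inhibition above about 55%, limit read from the data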;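 also: 0% = DMSO-treated cells and 100% = wells with medium but no cells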
aSyn 5UTR inh = 5' untranslated region of α-synuclein, MLPCN primary screen; alpha-synuclein 5'UTR reporter, inhibitor activity; inhibition, % (tested at 7.5 µM); AID 1813; actives 0.82% (n = 300,000); in the data active = inhibition above about 60%;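 also: H4 neuroglioblastoma cells stably carrying SNCA 5'UTR luciferase fusion; 0% = DMSO wells and 100% = positive control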
Mdm2 MdmX conf = human Mdm2/MdmX binding inhibition, confirmed. inhibition, % at 8 µM. actives 55% (n = 10,000). shares compounds with Mdm2-MdmX inh. luminescent assay; in the data active = inhibition above about 40%
FLuc counter = full-length luciferase inhibition in Mdm2/MdmX counter-screen | shares compounds with Mdm2-MdmX inh | SaOS-2 full-length luciferase counterscreen, luminescence | inhibition, % at 8 µM | actives 77% (n = 6,200) | AID 504607;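 active = mean inhibition at 8 µM reaching about 37%, which flags the compound as non-specific, limit read from the data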;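 also: p53-null SaOS-2 cells with luciferase driven by a doxycycline-inducible promoter; compound on cells about two nights before reading with doxycycline added after day one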
* marks the source's active call; other numbers are inactive results; x = not tested or not shown. Compounds with a hit are over-represented: about 4.1% of the library has one in this group of screens.

SMILES	697 NFkB inh	Jurkat NFkB inh	Mdm2-MdmX inh	KLF5 inh	Gli-Sufu antag	aSyn 5UTR inh	Mdm2 MdmX conf	others
N#CC(=C1Nc2ccccc2N1)S(=O)(=O)c1ccccc1	-2.4	1.6	20.0	-11.2	-3.2	-5.1	x
Oc1cc(NCc2ccc(Cl)cc2)cc2cccnc12	5.6	-4.3	47.4	x	14.1	x	x
O=C(NC1CC1)c1ccc2c(c1)S(=O)(=O)c1cc(Cl)ccc1C2=O	19.5	17.3	94.8*	x	x	x	93.5*	FLuc counter=38.2*
Cc1ccc(C(=O)c2cnc3cc4c(cc3c2S(=O)(=O)c2ccccc2)OCCO4)cc1	-107.7	-32.6	61.4*	-22.5	-17.2	-132.9	41.5*	FLuc counter=51.7*
CNC(=S)NCCC(c1ccccc1)c1ccccc1	-4.4	-5.1	13.9	3.0	-3.3	26.8	x
CC1CN(S(=O)(=O)c2ccc(C(=O)Nc3nnc(-c4ccc5c(c4)CCCC5)o3)cc2)CC(C)O1 (centres undefined)	-43.1	6.0	67.1*	-26.3	2.7	75.6*	31.9	FLuc counter=59.2*
CC1CCC/C=C/C(=O)c2c(O)cc(O)cc2CC(=O)O1 (centres undefined)	-106.1	18.1	100.3*	x	-1.6	-153.2	98.5*	FLuc counter=55.9*
CCC1CSC(Nc2ccc(C(=O)/C=C/c3ccc(Oc4ccccc4)cc3)cc2)=N1 (centres undefined)	1.4	-5.5	54.9*	3.5	-6.6	-88.3	26.1
COc1ccc2cc(C(N)=O)c(=Nc3ccc(C)cc3)oc2c1	-37.6	-2.8	54.0*	-33.7	-15.2	-61.7	46.4*	FLuc counter=35.2
O=C(Nc1ccc(OC(=O)c2ccccc2)c(-c2nc3ccccc3s2)c1)c1ccccc1	11.5	-2.6	67.9*	-15.3	8.0	-59.2	31.7
COc1cc(/C=C2/NC(=O)N(Cc3ccccc3F)C2=O)cc(OC)c1OC	22.7	-0.6	1.1	-8.1	4.7	-6.4	x
COc1ccccc1[C@H]1C(c2cccc(C)c2)=NN(c2ccccc2)[C@@H]1CO	-9.2	x	55.9*	x	50.1	x	35.8
Cc1nn(C(=O)c2nn(C)cc2[N+](=O)[O-])c(C)c1Br	-5.1	4.1	-14.2	-14.3	-0.1	-2.3	x
CNC(=O)c1nnsc1S(=O)(=O)c1ccc(Cl)cc1	28.2	17.7	95.9*	16.5	13.8	-26.4	100.2*	FLuc counter=51.2*
O=C(NCCCN1CCCC1=O)c1cn(-c2ccccc2)nc1-c1ccccc1	-26.8	-9.3	12.2	-30.6	7.9	-14.7	x
c1ccc(Nc2nc(N3CCOCC3)nc(N3CCOCC3)n2)cc1	17.9	-25.5	56.3*	-20.5	9.3	26.4	27.1
CCc1ccc(N/C(N)=N/c2nc(CSc3ccccn3)cc(=O)[nH]2)cc1	-50.4	16.0	5.8	8.9	47.5	12.3	x
CN(C)S(=O)(=O)c1ccc(C(=O)Nc2ccn(C)n2)cc1	11.3	-8.8	-2.4	-57.5	8.0	-15.4	x
Cc1cc(C(=O)Nc2cccc(C(=O)O)c2)c(C)o1	-16.7	-11.6	0.8	-17.5	-10.6	-91.7	x
CC1(C)CC(=O)C(C(C2=C(O)CC(C)(C)CC2=O)c2ccc(O)c([N+](=O)[O-])c2)=C(O)C1	9.7	11.7	-18.8	-19.0	3.8	0.0	x
COc1ccc(-c2csc(Nc3ccc(C)cn3)n2)cc1OC	-7.7	-14.6	-15.1	-17.8	-27.8	-120.0	x
COc1ccc(N(C(=O)CCl)C(C(=O)NC2CCCCC2)c2cccnc2)cc1 (centres undefined)	-58.1	14.9	95.6*	-4.2	-3.7	-47.7	100.1*	FLuc counter=54.1*
CC(C(=O)NCCS(=O)(=O)c1ccc(Cl)cc1)S(=O)(=O)c1ccccc1 (centres undefined)	-0.5	-7.3	20.0	12.6	-1.6	3.3	x
Cc1cc(NC(=O)c2cnccn2)no1	x	x	x	-20.0	x	-2.2	x
Cc1nc(SCc2nc3ccccc3[nH]2)c2oc3cc(Br)ccc3c2n1	-6.4	-3.3	65.2*	x	13.3	x	11.9
SMILES	697 NFkB inh	Jurkat NFkB inh	Mdm2-MdmX inh	KLF5 inh	Gli-Sufu antag	aSyn 5UTR inh	Mdm2 MdmX conf	others
Cc1cc(C2=NNC(=NC3CCCCC3)SC2)c(C)n1-c1c(C)n(C)n(-c2ccccc2)c1=O	-2.4	-9.9	-6.5	-4.0	0.0	-3.3	x
CCN(CC)CCSc1nnc2c3ccccc3n(CCc3ccccc3)c2n1	6.4	10.5	-1.7	-8.1	11.7	-105.6	x
O=C(CC1CS(=O)(=O)CC1CC(=O)Nc1ccc2c(c1)OCCO2)Nc1ccc2c(c1)OCCO2 (centres undefined)	-85.4	-50.9	63.2*	-28.6	42.3	-53.4	76.6*	FLuc counter=90.0*
O=C(NC(Cc1ccc(O)cc1)C(=O)N=Nc1c(O)[nH]c2ccccc12)c1ccccc1 (centres undefined)	x	x	x	x	-0.9	x	x
CCOC(=O)c1c(NC(=S)N2CCOCC2)sc2c1CCN(C(=O)OCC)C2	14.6	12.6	51.3*	-35.3	-9.7	-53.0	-0.3
Cc1ccc(Cn2c(O)c(N=O)c3ccccc32)cc1	-16.9	-0.2	22.6	-2.1	-9.3	4.4	x
O=C(Nc1ccc(NC(=O)c2sc3ccccc3c2Cl)cc1)c1ccco1	-30.8	12.1	77.1*	-4.7	7.3	-20.2	30.1	FLuc counter=46.4*
CCCn1nc(C(=O)Nc2cccc(S(=O)(=O)N(C)c3ccccc3)c2)c2ccccc2c1=O	-15.4	1.7	52.6*	x	-3.8	x	13.2
Cc1cc2nc(-c3ccc(SCc4ccc(C(=O)O)cc4)nc3)[nH]c2cc1C	x	x	x	-6.2	-4.2	-160.0	x
CCc1c(-c2ccccc2)nc2sc3c(c2c1N)CCCC3	-59.2	-51.8	72.2*	-8.0	-16.4	-113.0	-18.8
O=c1[nH]c(C2CCN(S(=O)(=O)c3ccc4c(c3)OCCO4)CC2)nc2c1nnn2Cc1c(F)cccc1Cl	-20.4	2.4	56.3*	21.9	-26.4	27.3	46.6*	FLuc counter=59.1*
COc1cc(/C=C2\SC(N)=NC2=O)cc(OC)c1	-8.7	-2.7	50.8*	-37.6	-4.1	-63.9	24.9
Cc1nn(C)c(C)c1/C=C/C(=O)O	-11.5	6.6	5.5	-21.9	-2.2	14.3	x
O=C(CN1CCCc2ccccc21)N/N=C/c1c(O)ccc2ccccc12	-38.5	10.5	81.3*	-2.0	-2.1	17.8	91.0*	FLuc counter=30.3
COc1ccc(-c2cn[nH]c2-c2ccc(OCc3ccccc3)cc2O)cc1OC	-32.8	32.0	53.0*	4.4	6.0	28.8	55.4*	FLuc counter=43.4*
CC1C(c2ccccc2)N(C)C(c2ccccc2)C(C)C1(O)C#Cc1ccccc1 (centres undefined)	6.8	18.7	71.2*	-0.6	7.1	x	24.9
CCOc1cc(CNCCO)cc(Br)c1OCc1ccc(Cl)cc1	26.7	35.6	80.2*	-10.5	-7.1	20.0	20.9
